The nature of experiment [1]: Nuclear factor erythroid 2-related factor 2/antioxidant responsive element (Nrf2/ARE) small molecule agonists: qHTS cell viability counter screen in human keratinocytes (AID 1919968; active = well fitted curve in the direction sought with a large enough effect in the repeat runs; an effect the other way counts as inactive or inconclusive; note: nearly all actives have a fitted effect of over 55% in size; note: potency is the fitted concentration of half-maximal effect). Summed up: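 KeratinoSens cells (HaCaT keratinocytes stably carrying an ARE-luciferase reporter) were seeded at 1,500 cells/well and rested 5 h at 37 C/5% CO2. They were then exposed to compounds in DMSO for 23 h. Viability was read by CellTiter-Fluor fluorescence after 1 h.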
(In general: qHTS replaces the single test concentration by a dilution series.)

Experiment [2] deals with Gonadotropin-releasing hormone receptor (Homo sapiens) (UniProt P30968). The experiment is described as follows: Human gonadotropin-releasing hormone receptor (GnRHR) small molecule agonists, calcium flux assay in GnRHR-HEK293 cells (AID 1920063). Note: nearly all actives have a fitted effect of over 35% in size. Summed up: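 HEK293 cells stably expressing human GnRHR were plated 18 h at 37 °C, loaded with calcium dye 1 h at 37 °C, then given compound in agonist mode; fluorescence (Ex/Em 480/540) read kinetically for 3 min at 1 s intervals.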
Gonadotropin-releasing hormone receptor (Homo sapiens), sequence (P30968 whole entry, looked up): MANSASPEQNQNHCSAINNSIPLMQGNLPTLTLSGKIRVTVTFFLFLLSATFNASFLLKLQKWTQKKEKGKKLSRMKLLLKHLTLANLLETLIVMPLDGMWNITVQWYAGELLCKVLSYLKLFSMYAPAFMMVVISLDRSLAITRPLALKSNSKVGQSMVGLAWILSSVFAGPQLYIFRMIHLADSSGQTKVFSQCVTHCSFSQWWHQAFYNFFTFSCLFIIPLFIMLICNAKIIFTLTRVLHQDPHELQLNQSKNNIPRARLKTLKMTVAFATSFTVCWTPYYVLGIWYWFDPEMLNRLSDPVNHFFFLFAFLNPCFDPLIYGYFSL
A general note: A change in cytosolic calcium serves as a functional read-out for many receptors and channels.

The target in experiment [3] is KiSS-1 receptor (Homo sapiens) (UniProt Q969F8). The experiment is described as follows: Human kisspeptin (KISS1R) small molecule agonists, calcium flux assay in KISS1R-HEK293 cells (AID 1920064; active = well fitted curve in the direction sought with a large enough effect in the repeat runs; an effect the other way counts as inactive or inconclusive). The method, boiled down: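 HEK293 cells stably expressing human KISS1R were plated 18 h at 37 °C, loaded with calcium dye for 1 h at 37 °C, then given compound by pin tool. Fluorescence (Ex/Em 480/540) was read kinetically for 3 min.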
KiSS-1 receptor (Homo sapiens), sequence (Q969F8 whole entry, looked up): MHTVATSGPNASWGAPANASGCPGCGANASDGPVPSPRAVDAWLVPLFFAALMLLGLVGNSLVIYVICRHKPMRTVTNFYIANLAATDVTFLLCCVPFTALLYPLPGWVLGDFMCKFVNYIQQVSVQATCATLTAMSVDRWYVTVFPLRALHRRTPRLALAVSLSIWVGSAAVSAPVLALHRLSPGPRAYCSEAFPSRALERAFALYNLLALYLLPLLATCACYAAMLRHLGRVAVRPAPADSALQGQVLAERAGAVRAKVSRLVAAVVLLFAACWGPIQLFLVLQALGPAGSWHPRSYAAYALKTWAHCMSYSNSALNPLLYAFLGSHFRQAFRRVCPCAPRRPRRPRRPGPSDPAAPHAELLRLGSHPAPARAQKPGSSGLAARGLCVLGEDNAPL

Experiment [4] in a line: G protein-coupled receptor (GPCR) small molecule agonists, calcium flux assay: HEK293 wild type cell line counter screen (AID 1920065). Summed up: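 Cells were plated and cultured 18 h at 37 C/5% CO2, then loaded with calcium dye for 1 h at 37 C. Compounds in DMSO were pin-transferred in agonist mode, and fluorescence (Ex/Em 480/540) was read kinetically for 3 min at 1 s intervals.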

Experiment [5] in a line: p53 small molecule agonists, cell-based qHTS assay with human liver microsomes: qHTS cell viability counter screen (AID 1963579). Note: nearly all actives have a fitted effect of over 45% in size. Note: potency is the fitted concentration of half-maximal effect. Summed up:
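Cytotoxicity counter screen: p53RE-bla, 4,000 cells/well; 5 h settle, 37 C/5% CO2; cpd + HLM 0.5 mg/mL + NADPH 0.5 mg/mL (final); 16 h, 37 C; CellTiter-Glo, 30 min RT, luminescence.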

Experiment [6] can be described thus: p53 small molecule agonists, cell-based qHTS assay with rat liver microsomes: qHTS cell viability counter screen (AID 1963580). Note: nearly all actives have a fitted effect of over 45% in size. Note: potency is the fitted concentration of half-maximal effect. The method, boiled down:
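In HCT-116 cells carrying a p53 response element-bla reporter, compounds were metabolically activated in situ by rat liver microsomes with NADPH over 16 h. Cell ATP content then served as the cytotoxicity measure.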

A short description of experiment [7]: p53 small molecule agonists, cell-based qHTS assay: qHTS cell viability counter screen (AID 1963581). Note: nearly all actives have a fitted effect of over 45% in size. The method, boiled down: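 p53RE-bla HCT-116 cells were exposed to compounds for 16 h at 37 C; after the beta-lactamase FRET read in the same wells, CellTiter-Glo was added and luminescence (intracellular ATP) read after 30 min at room temperature.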
Experiment [8] concerns the target 5-hydroxytryptamine receptor 2A (Homo sapiens) (UniProt P28223). The experiment is described as follows: 5-hydroxytryptamine receptor 2A (HTR2A) small molecule agonists, cell-based qHTS assay (AID 1963587). Note: nearly all actives have a fitted effect of over 30% in size. The method, boiled down:
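HTR2A-CHO cells, plated 18 h at 37 C/5% CO2, dye-loaded 1 h at 37 C; compounds in DMSO added by pin tool (agonist mode). Intracellular calcium flux read as kinetic fluorescence on FDSS over 2 min at 1 s intervals.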

Experiment [9] deals with Muscarinic acetylcholine receptor M1 (Homo sapiens) (UniProt P11229). The experiment in a line: Cholinergic receptor muscarinic 1 (CHRM1) small molecule agonists, cell-based qHTS assay (AID 1963589). Note: nearly all actives have a fitted effect of over 35% in size. Summed up: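 CHO cells stably expressing human CHRM1, seeded 18 h at 37 C/5% CO2, dye-loaded 1 h at 37 C, then given compound in agonist mode; intracellular calcium fluorescence read kinetically at 1 s intervals. Fifteen concentrations, three independent runs.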
Muscarinic acetylcholine receptor M1 (Homo sapiens), sequence (P11229 whole entry, looked up): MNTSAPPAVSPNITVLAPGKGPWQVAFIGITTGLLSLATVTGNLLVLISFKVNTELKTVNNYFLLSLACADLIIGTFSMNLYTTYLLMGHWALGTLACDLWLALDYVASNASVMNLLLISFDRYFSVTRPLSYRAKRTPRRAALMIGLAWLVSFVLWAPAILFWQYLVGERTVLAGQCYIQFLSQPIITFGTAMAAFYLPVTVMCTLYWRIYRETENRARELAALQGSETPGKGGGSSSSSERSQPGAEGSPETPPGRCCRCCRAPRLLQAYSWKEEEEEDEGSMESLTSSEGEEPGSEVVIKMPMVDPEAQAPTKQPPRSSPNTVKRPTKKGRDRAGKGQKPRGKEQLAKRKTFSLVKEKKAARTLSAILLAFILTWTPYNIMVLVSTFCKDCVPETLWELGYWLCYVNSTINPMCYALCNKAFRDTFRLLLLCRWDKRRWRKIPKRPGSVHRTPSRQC

A short description of experiment [10]: cAMP Responsive Elements (CRE) small molecule antagonists, cell-based qHTS assay (AID 1963591; active = well fitted inhibition curve with a large enough effect in the signal ratio in the repeat runs, not every such curve was filed as active; the % refers to the signal ratio). Summed up:
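CRE-bla HEK293T cells were plated 18 h at 37 °C/5% CO2, pinned with compound in DMSO, then stimulated with NKH477 at 0.25 uM final for 3 h. LiveBLAzer B/G FRET substrate was added and plates incubated 2 h at room temperature.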

Experiment [11] addresses Beta-2 adrenergic receptor (Homo sapiens) (UniProt P07550). The experiment is described as follows: Adrenergic beta2 receptor (ADRB2) small molecule antagonists, cell-based qHTS assay (AID 1963592). Note: series mostly up to about 92 µM; nearly all actives have a fitted effect of over 50% in size. Summed up:
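Cells (CHO, stable ADRB2 overexpression) incubated 18-20hr at 37C; compounds added from DMSO; agonist mix (1nM isoproterenol, 100uM IBMX, 25uM Ro-20-1724) added; 0.5hr RT; d2-cAMP and anti-cAMP-cryptate added; 1hr RT; 665/615 nm read.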

Experiment [12] concerns the target D(2) dopamine receptor (Homo sapiens) (UniProt P14416). The experiment in a line: Dopamine D2 receptor (DRD2) small molecule antagonists, cell-based qHTS assay (AID 1963595; active = well fitted inhibition curve with a large enough effect in the signal ratio in the repeat runs, with a control signal flat; the % refers to the signal ratio). Summed up: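 Antagonist mode in DRD2-HEK293 cells: after compound addition with 0.1 mM Ro20-1724, cells received quinpirole (12 nM) and NKH477 (200 nM) for 30 min at room temperature; HTRF cAMP read after 1 h detection.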

Experiment [13] addresses 5-hydroxytryptamine receptor 2A (Homo sapiens) (UniProt P28223). The experiment in a line: 5-hydroxytryptamine receptor 2A (HTR2A) small molecule antagonists, cell-based qHTS assay (AID 1963586). Note: nearly all actives have a fitted effect of over 45% in size. Summed up:
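Antagonist-mode intracellular calcium assay: DOI (4 nM) added after 5 min compound pre-incubation at room temperature to dye-loaded HTR2A-CHO cells. Fluorescence followed for 3 min, sampled every second.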

The target of experiment [14] is Muscarinic acetylcholine receptor M1 (Homo sapiens) (UniProt P11229). The experiment in a line: Cholinergic receptor muscarinic 1 (CHRM1) small molecule antagonists, cell-based qHTS assay (AID 1963588). Note: nearly all actives have a fitted effect of over 40% in size. The method, boiled down: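 CHRM1-CHO calcium-flux assay, antagonist mode. Cells were seeded 18 h, dye-loaded 1 h at 37 C and given compound for 5 min at RT, then acetylcholine was added at 50nM. FDSS fluorescence was read 3 min; 15 concentrations, three runs.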

Experiment [15] in a line: cAMP Responsive Elements (CRE) small molecule agonists, cell-based qHTS assay (AID 1963590). The method, boiled down: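 CRE-bla HEK 293T cells in DMEM with 10% dialyzed FBS, NEAA, pyruvate and 25 mM HEPES were plated 18 h at 37 C/5% CO2, then exposed to compounds in DMSO for 3 h before LiveBLAzer B/G FRET substrate addition.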
Experiment [16] has as its target D(2) dopamine receptor (Homo sapiens) (UniProt P14416). The experiment is described as follows: Dopamine D2 receptor (DRD2) small molecule agonists, cell-based qHTS assay (AID 1963594). Note: nearly all actives have a fitted effect of over 35% in size. The method, boiled down: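 HEK293 cells stably expressing DRD2 were cultured 24 h at 37 C, then given Ro20-1724 (0.1 mM final) and compounds for 10 min at room temperature. NKH477 (200nM) was then added for 30 min. cAMP was read by HTRF.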

Experiment [17] has as its target Beta-2 adrenergic receptor (Homo sapiens) (UniProt P07550). The experiment in a line: Adrenergic beta2 receptor (ADRB2) small molecule agonists, cell-based qHTS assay (AID 1963593).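 Note: CHO cells stably overexpressing human ADRB2.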 Summed up: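 CHO cells stably over-expressing ADRB2 were plated overnight at 37C, then dosed with compounds plus a stimulation mix containing 100uM IBMX and 25uM Ro-20-1724 for 0.5hr at room temperature. cAMP was measured by HTRF competition, 1hr.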

Values without a mark were called inactive. Inconclusive results are not listed. The source made the active and inactive calls. Unless noted, calls come from the whole dose curve.

D(2) dopamine receptor (Homo sapiens), sequence (P14416 whole entry, looked up): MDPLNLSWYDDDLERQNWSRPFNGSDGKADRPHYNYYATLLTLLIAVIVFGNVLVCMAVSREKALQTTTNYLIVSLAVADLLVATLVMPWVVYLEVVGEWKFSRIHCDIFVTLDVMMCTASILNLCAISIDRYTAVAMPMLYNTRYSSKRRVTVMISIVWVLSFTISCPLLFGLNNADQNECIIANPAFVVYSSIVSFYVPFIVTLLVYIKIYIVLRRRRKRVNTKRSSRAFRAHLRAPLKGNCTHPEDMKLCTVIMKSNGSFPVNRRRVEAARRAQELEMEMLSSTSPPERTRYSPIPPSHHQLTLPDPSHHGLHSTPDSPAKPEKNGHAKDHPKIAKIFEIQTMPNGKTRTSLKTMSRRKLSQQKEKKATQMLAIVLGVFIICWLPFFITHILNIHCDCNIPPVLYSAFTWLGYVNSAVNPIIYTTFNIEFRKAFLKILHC
5-hydroxytryptamine receptor 2A (Homo sapiens), sequence (P28223 whole entry, looked up): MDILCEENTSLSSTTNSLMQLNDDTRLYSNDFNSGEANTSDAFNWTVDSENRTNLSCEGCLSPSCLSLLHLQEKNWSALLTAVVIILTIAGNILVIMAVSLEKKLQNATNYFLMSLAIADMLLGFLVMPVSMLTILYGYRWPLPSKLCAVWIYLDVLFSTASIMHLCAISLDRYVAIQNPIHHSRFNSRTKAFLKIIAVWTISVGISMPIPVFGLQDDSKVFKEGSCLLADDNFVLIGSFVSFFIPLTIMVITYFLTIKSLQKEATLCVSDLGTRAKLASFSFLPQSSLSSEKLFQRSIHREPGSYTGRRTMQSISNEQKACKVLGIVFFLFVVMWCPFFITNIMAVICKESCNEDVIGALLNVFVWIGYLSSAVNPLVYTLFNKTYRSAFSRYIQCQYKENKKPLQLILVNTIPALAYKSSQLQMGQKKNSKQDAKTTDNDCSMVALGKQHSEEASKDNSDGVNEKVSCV
Beta-2 adrenergic receptor (Homo sapiens), sequence (P07550 whole entry, looked up): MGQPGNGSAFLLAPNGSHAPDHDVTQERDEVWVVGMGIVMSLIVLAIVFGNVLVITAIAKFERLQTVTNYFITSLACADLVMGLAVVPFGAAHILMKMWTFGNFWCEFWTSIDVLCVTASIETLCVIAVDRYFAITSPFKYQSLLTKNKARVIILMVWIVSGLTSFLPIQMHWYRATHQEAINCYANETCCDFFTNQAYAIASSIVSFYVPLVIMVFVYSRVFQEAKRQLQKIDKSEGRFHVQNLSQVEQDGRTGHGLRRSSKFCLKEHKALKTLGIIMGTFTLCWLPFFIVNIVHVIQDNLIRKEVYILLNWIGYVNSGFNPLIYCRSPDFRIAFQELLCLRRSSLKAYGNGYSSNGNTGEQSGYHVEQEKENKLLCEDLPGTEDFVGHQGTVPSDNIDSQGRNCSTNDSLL

Take `NC(Cc1c[nH]c2ccccc12)C(=O)O` (centres undefined): the Potency entry in experiment [1], in experiment [2], in experiment [3], in experiment [4], in experiment [5] and in experiment [6] was “inactive” throughout. Moreover, the Potency entry in experiment [7], in experiment [8], in experiment [9], in [10], in [11] and in [12] was “inactive” in each case.
For `O=S1(=O)N=C(O)c2ccccc21`, the Potency entry in experiment [1], in [2], in experiment [3], in [4], in [5] and in [6] was “inactive” each time. In addition, the Potency result in experiment [13], in experiment [8], in [14], in experiment [9], in [15] and in experiment [10] was “inactive” in each case. For the same molecule, the Potency result in [11], in experiment [16] and in experiment [12] was “inactive” throughout.
Take `CC(C)OC(=O)c1ccccc1C(=O)OC(C)C`: the Potency result in experiment [1], in experiment [2], in experiment [3], in [4], in experiment [5] and in experiment [6] was “inactive” each time. For the same molecule, the Potency entry in [7], in experiment [8], in experiment [14], in experiment [9], in experiment [15] and in experiment [10] was “inactive” each time. Moreover, the Potency entry in experiment [16] and in [12] was “inactive” in each case.
For `CCCCCCC[N+](CC)(CC)CCCCc1ccc(Cl)cc1`, the Potency entry in experiment [1], in experiment [2], in experiment [3], in experiment [4], in experiment [5] and in [6] was “inactive” in each case. The Potency result in [7], in experiment [13], in experiment [8], in experiment [9] and in [12] was “inactive” throughout.
In the case of `C[Si](C)(C)O[Si](O)(O)O`, the Potency entry in experiment [1], in [2], in experiment [3], in [4], in [5] and in experiment [6] was “inactive” in each case. Also, the Potency entry in experiment [7], in experiment [13], in [14], in experiment [10], in experiment [11] and in experiment [17] was “inactive” in each case. Also, the Potency entry in [16] and in experiment [12] was “inactive” in each case.
For the molecule `O=C(O)c1ccc(S(=O)(=O)O)cc1C(=O)O`, the Potency result in [1], in experiment [2], in experiment [3], in experiment [4], in [5] and in experiment [6] was “inactive” in each case. Besides, the Potency entry in [7], in [8], in experiment [14], in experiment [9], in experiment [15] and in [10] was “inactive” throughout. For the same molecule, the Potency entry in [11], in experiment [17], in experiment [16] and in [12] was “inactive” each time.
Turning to `C/C=C/C=N/NC(=O)c1ccncc1`, the Potency result in [1], in experiment [2], in experiment [3], in [4], in [5] and in experiment [6] was “inactive” each time. Besides, the Potency result in [7], in experiment [13], in experiment [8], in [14], in experiment [9] and in [17] was “inactive” throughout. Moreover, in experiment [12], the Potency result was “inactive”.
In the case of `O=S(=O)(O)SSS(=O)(=O)O`, the Potency result in [1], in experiment [2], in [3], in experiment [4], in [5] and in experiment [6] was “inactive” each time. Moreover, the Potency result in experiment [7], in [13], in experiment [14], in experiment [9], in [15] and in experiment [10] was “inactive” in each case. Also, the Potency entry in experiment [11], in experiment [17], in experiment [16] and in experiment [12] was “inactive” throughout.
Turning to `N#Cc1nc(Cl)c(Cl)c(Cl)c1Cl`, the figures for the Potency in [1], in experiment [5] and in experiment [6] were 6.11 µM (active), 11.5 µM (active) and 36.3 µM (active), respectively. Moreover, the Potency entry in experiment [2], in experiment [3], in [4], in experiment [13], in experiment [8] and in experiment [14] was “inactive” throughout. Further, the Potency entry in experiment [9], in experiment [11], in experiment [16] and in [12] was “inactive” in each case.

These data come from PubChem BioAssay (Tox21).
